Compound activity as filed in PubChem.
Sampled rows, rich in hits. Any-hit rate of the full collection: about 21%.
DT40 TDP1 CPT: growth inhibition of DT40 Tdp1-/-;hTDP1 cells with camptothecin (screen for TDP1 inhibitors). hit rate 12% among 420,000. chicken DT40 Tdp1-/-;hTDP1 cells + 20 nM CPT, ATP luminescence, 48 h. AID 686979. Potency, µM (doses to about 46.2 µM), for the others: at the highest dose activity change, negative = growth inhibition, hits mostly inhibitors; further: potency means the concentration at half of the fitted maximal effect; nearly all actives have a fitted effect of over 55% in size
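Chicken DT40 Tdp1-/- cells complemented with human TDP1, 400 cells/well, exposed to compounds plus 20 nM camptothecin for at least 48 h at 37 C; viability read as ATP content by CellTiter-Glo luminescence.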
Gal4-VP16 FLuc: Gal4-VP16 reporter inhibition counter-screen. AID 2546. Potency, µM (doses to about 53.6 µM), for inactives: at the top dose activity, negative = inhibition, actives largely listed as inhibitors. hit rate 3.5% among 310,000. Drosophila S2 Gal4-VP16 UAS-luciferase, luminescence, 20 h;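 further: Gal4-VP16 expression switched on by copper sulfate through the metallothionein promoter; potency means the concentration at half of the fitted maximal effect; nearly all actives have a fitted effect of over 50% in size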
RORgamma inh: blocks mouse ROR gamma transcriptional activity | P51450 | Drosophila S2 Gal4-RORgamma UAS-luciferase reporter, 20 h | Potency, µM (highest dose often 53.6 µM), for inactives: at the top dose activity change, negative = inhibition, hits mostly inhibitors | hit rate 5.4% among 310,000; further: potency means the concentration at half of the fitted maximal effect; nearly all actives have a fitted effect of over 60% in size
Target sequence (P51450 whole entry, looked up, the tested form may be a part): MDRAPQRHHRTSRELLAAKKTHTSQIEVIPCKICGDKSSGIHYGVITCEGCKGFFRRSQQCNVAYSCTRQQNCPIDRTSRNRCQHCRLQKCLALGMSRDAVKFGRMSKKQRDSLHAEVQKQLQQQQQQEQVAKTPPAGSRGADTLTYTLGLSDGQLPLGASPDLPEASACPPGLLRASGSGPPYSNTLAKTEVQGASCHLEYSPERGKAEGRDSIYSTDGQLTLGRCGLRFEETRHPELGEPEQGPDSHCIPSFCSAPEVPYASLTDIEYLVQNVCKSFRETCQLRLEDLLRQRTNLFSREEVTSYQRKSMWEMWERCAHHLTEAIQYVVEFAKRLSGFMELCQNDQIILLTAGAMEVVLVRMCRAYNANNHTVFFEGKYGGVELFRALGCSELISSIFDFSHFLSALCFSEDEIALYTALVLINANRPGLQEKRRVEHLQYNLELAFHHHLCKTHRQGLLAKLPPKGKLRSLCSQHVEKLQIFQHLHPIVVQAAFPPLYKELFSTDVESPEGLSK
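Stable Schneider cell line, Gal4 DNA-binding domain fused to ROR gamma, UAS-luciferase. Cmpd 1 hr RT → CuSO4 700 uM final → 20 hr RT → luciferase reagent 10 min → luminescence.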
ELG1 DNA repair: inhibitors of ELG1-dependent DNA repair in HEK293T cells; AID 504467; Potency, µM (titrated, usually from 46.1 µM), inactives show at the top dose activity change, negative = inhibition, usual class: inhibitors; HEK293T ELG1-luciferase reporter, luminescence, 16 h; DNA damage induced by 5-fluorouridine; hit rate 2.3% among 330,000; further: potency means the concentration at half of the fitted maximal effect; nearly all actives have a fitted effect of over 55% in size
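Cells (2,000 per well) received 5-fluorouridine plus test compound or DMSO and were incubated 16 hr at 37 °C, 5% CO2. Luciferase activity was read by luminescence 30 min after ONE-Glo addition; signal suppression marked inhibition of damage-induced ELG1 function.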
DT40 TDP1 no CPT: qHTS for Inhibitors of human tyrosyl-DNA phosphodiesterase 1 (TDP1): qHTS in cells in absence of CPT; DT40 Tdp1-/- hTDP1 cells, no CPT, ATP luminescence, 48 h; Potency, µM (highest dose often 46.2 µM), for the others: top-dose activity change, negative = growth inhibition, actives largely listed as inhibitors; hit rate 15% among 420,000; AID 686978, 2013; further: potency means the concentration at half of the fitted maximal effect; nearly all actives have a fitted effect of over 55% in size
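Camptothecin absent (DMSO only). Human TDP1-complemented DT40 knockout cells, 400 cells/well, 37 °C for minimum 48 hr; ATP measured via CellTiter-Glo, 30 min dark incubation, luminescence.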
IL1B secr inh: blocks inflammasome-driven IL-1 beta release | THP-1 LPS/ATP IL-1B secretion, AlphaLISA, 16 h; stronger effect = lower value | activity change, % at 57.5 µM | hit rate 4.7% among 360,000 | AID 743279; in the data active means activity change below about -50%; inconclusive means mostly about -30% to -49%
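Secreted IL-1B measured by AlphaLISA bead assay after 16 h compound exposure of THP-1 cells; compounds (final up to 57.5 uM) added 1 h before LPS (250 ng/mL) and ATP (1.25 mM) stimulation; lower signal means less secretion.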
* hit, by the source's call; i = inactive; ? = inconclusive; nt = no result given; [ ] = dose if it differs, or a comment. Unless noted, the call rests on the fitted dose curve; in most records, active means well fitted curve in the direction sought with a large enough effect; inconclusive means small, poorly fitted or top-dose-only effect, or another doubt; inactive means no such curve, though single readings can be large; an effect the other way counts as inactive or inconclusive. On the % scale 0 is the no-effect control and ±100 the full control effect.

SMILES | DT40 TDP1 CPT | Gal4-VP16 FLuc | RORgamma inh | ELG1 DNA repair | DT40 TDP1 no CPT | IL1B secr inh
CCc1cc(C(=O)NCc2c(C)ncc3c2CCN(C(=O)C2=CCCC2)C3)no1 | 12%[9.04 µM] | nt | nt | nt | -11% | nt
CCc1c2c(nc3cccc(OC)c13)OC(CC)C2 (stereo not drawn) | nt | 7% | -11% | nt | nt | nt
CC(NS(=O)(=O)c1ccccc1[N+](=O)[O-])c1ccccn1 (stereo not drawn) | 2% | nt | nt | nt | ? | nt
COc1cccc(/C=N/NC(=O)CN2CC(c3ccccc3)CC2=O)c1O (stereo not drawn) | ? | 1.3µM* | 0.56µM* | -12% | 18µM* | 92
O=c1cnc2cnc(N3CCOCC3)nc2n1CCc1ccccc1 | 8% | -6% | -8% | nt | 3% | nt
O=C(O)c1cccc(N2C(=O)c3cccc4c(Cl)ccc(c34)C2=O)c1 | ? | -11% | 8% | 1% | -14% | -52*
COC(=O)c1ccc(C(C(=O)NCc2ccccc2)N(Cc2cccs2)C(=O)c2cnccn2)cc1 (stereo not drawn) | ? | -9% | 2% | ? | 16µM* | -1
Cc1csc(NC(=O)CSc2nc3nc(C)cc(C)n3n2)n1 | -6% | nt | nt | 3% | -7% | 13
CN(C)CCCN(C(=O)COc1ccccc1)c1nc2cc3c(cc2s1)OCO3 | 9% | 9% | 1% | 2% | -29% | i
Cc1cc(-c2nnc(CSc3nnc(NC(=O)c4ccc(C(C)(C)C)cc4)s3)o2)ccc1[N+](=O)[O-] | ? | 4% | 20% | ? | 21µM* | 0
NCC(=O)NNC(=O)OCC1c2ccccc2-c2ccccc21 | -18% | -6% | -11% | ? | -4% | -2
O=[N+]([O-])c1cc(-c2nc(-c3ccncc3)no2)ccc1Cl | 10µM* | ? | ? | ? | ? | -118*
Cc1ccc(S(=O)(=O)C(CNC(=O)c2ccc(F)c(F)c2)c2ccco2)cc1 (stereo not drawn) | 16µM* | nt | nt | nt | ? | nt
CCc1cc(-c2n[nH]c(=S)n2Cc2ccccc2)cs1 | 9% | 6.3µM* | 3.2µM* | 8% | ? | 14
Cc1cccnc1NC(=O)CNC(=O)c1ccccc1 | -6% | nt | nt | ? | -3% | 12
Cc1ccc(/C(N)=N/OC(=O)c2cc(-c3ccccc3)nc3ccccc23)cc1 | -28% | -15% | -4% | 3% | ? | 5
COc1ccccc1C1=NN(C2=NN=C(N)Cc3ncnn32)C(O)(C(F)(F)F)C1 (stereo not drawn) | -3% | -7% | ? | -10% | -1% | ?
CN(Cc1ccco1)c1ncncc1-c1ccccc1Cl | ? | -7% | -26% | nt | ? | nt
CCOC(=O)c1sc(NC(=O)CSc2n[nH]c(-c3ccc(Cl)cc3Cl)n2)c(C#N)c1C | ? | ? | 11µM* | ? | 16µM* | 0
CN(C)Cc1ccccc1-c1nccc(NC2CC2)n1 | 3% | 2% | 4% | nt | 15% | nt
CC(C)NC(=O)c1cc(C2CCCCN2C(=O)c2ccc(C(C)C)cc2)on1 (stereo not drawn) | ? | nt | nt | nt | ? | 34
COC(=O)Cc1ccc(NC(=S)N2CCN(c3cccc(O)c3)CC2)cc1 | 16µM* | ? | ? | ? | 13µM* | ?
COc1ccc(NC(=S)N(CCO)Cc2ccccc2)cc1 | nt | -8% | -15% | 14% | nt | nt
C=CCN(c1ccccc1)S(=O)(=O)c1cccc(C(=O)NCC(c2ccccc2OC)N2CCCC2)c1 (stereo not drawn) | 18µM* | nt | nt | ? | 18µM* | ?
Cc1cccc(N2CCN(C(=O)c3sc4nc5n(c(=O)c4c3C)CCC5)CC2C)c1 (stereo not drawn) | 16µM* | nt | nt | nt | 13µM* | nt
